Laboratory results published in the supplement of paper PMC4466140.

Tests used:
Experiment in all cases: SPOT peptide array binding signal intensity (averaged, normalized) (arbitrary units (background-subtracted, floor 0; scale differs between SH3 domains)); higher = stronger binding of the SH3 domain to the peptide
AgAbp1 = target: AgAbp1
Summary of the method: (§1)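 GST-fused SH3 domains, from four yeast species, were produced in E. coli BL21(DE3) and captured on glutathione Sepharose. Membranes of cellulose carrying synthetic 15-mer peptides, in which cysteines had been replaced by serines, were exposed to each domain at 10 μg/ml overnight at 4°C in TBS-based blocking buffer. After anti-GST antibody, an HRP anti-mouse secondary and luminol, spots were imaged and quantified using Genespotter. Binding signal is normalized and background-subtracted spot intensity, averaged over replicates, in arbitrary units that differ between domains.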

AgBbc1 = target: AgBbc1
Summary of the method: as §1

AgBem1-D1 = target: AgBem1-D1
Summary of the method: as §1

AgBzz1-D1 = target: AgBzz1-D1
Summary of the method: as §1

AgBzz1-D2 = target: AgBzz1-D2
Summary of the method: as §1

AgCyk3 = target: AgCyk3
Summary of the method: as §1

AgFus1 = target: AgFus1
Summary of the method: as §1

AgHof1 = target: AgHof1
Summary of the method: as §1

AgHse1 = target: AgHse1
Summary of the method: as §1

AgLsb1 = target: AgLsb1
Summary of the method: as §1

AgLsb4 = target: AgLsb4
Summary of the method: as §1

AgMyo5 = target: AgMyo5
Summary of the method: as §1

AgNbp2 = target: AgNbp2
Summary of the method: as §1

AgRvs167 = target: AgRvs167
Summary of the method: as §1

AgSho1 = target: AgSho1
Summary of the method: as §1

AgSla1-D1-D2 = target: AgSla1-D1-D2
Summary of the method: as §1

AgSla1-D3 = target: AgSla1-D3
Summary of the method: as §1

CaAbp1-D1 = target: CaAbp1-D1
Summary of the method: as §1

CaAbp1-D2 = target: CaAbp1-D2
Summary of the method: as §1

CaBbc1 = target: CaBbc1
Summary of the method: as §1

CaBem1-D1 = target: CaBem1-D1
Summary of the method: as §1

CaBzz1-D1 = target: CaBzz1-D1
Summary of the method: as §1

CaBzz1-D2 = target: CaBzz1-D2
Summary of the method: as §1

CaCyk3 = target: CaCyk3
Summary of the method: as §1

CaFus1 = target: CaFus1
Summary of the method: as §1

CaHof1 = target: CaHof1
Summary of the method: as §1

CaHse1 = target: CaHse1
Summary of the method: as §1

CaLsb1 = target: CaLsb1
Summary of the method: as §1

CaLsb4 = target: CaLsb4
Summary of the method: as §1

CaMyo5 = target: CaMyo5
Summary of the method: as §1

CaNbp2 = target: CaNbp2
Summary of the method: as §1

CaRvs167 = target: CaRvs167
Summary of the method: as §1

CaRvs167-3 = target: CaRvs167-3
Summary of the method: as §1

CaSho1 = target: CaSho1
Summary of the method: as §1

CaSla1-D1-D2 = target: CaSla1-D1-D2
Summary of the method: as §1

CaSla1-D3 = target: CaSla1-D3
Summary of the method: as §1

ScAbp1 = target: ScAbp1
Summary of the method: as §1

ScBbc1 = target: ScBbc1
Summary of the method: as §1

ScBem1-D1 = target: ScBem1-D1
Summary of the method: as §1

ScBzz1-D1 = target: ScBzz1-D1
Summary of the method: as §1

ScBzz1-D2 = target: ScBzz1-D2
Summary of the method: as §1

ScCyk3 = target: ScCyk3
Summary of the method: as §1

ScFus1 = target: ScFus1
Summary of the method: as §1

ScHof1 = target: ScHof1
Summary of the method: as §1

ScHse1 = target: ScHse1
Summary of the method: as §1

ScLsb1 = target: ScLsb1
Summary of the method: as §1

ScLsb2 = target: ScLsb2
Summary of the method: as §1

ScLsb3 = target: ScLsb3
Summary of the method: as §1

ScLsb4 = target: ScLsb4
Summary of the method: as §1

ScMyo3 = target: ScMyo3
Summary of the method: as §1

ScMyo5 = target: ScMyo5
Summary of the method: as §1

ScNbp2 = target: ScNbp2
Summary of the method: as §1

ScPex13 = target: ScPex13
Summary of the method: as §1

ScRvs167 = target: ScRvs167
Summary of the method: as §1

ScSho1 = target: ScSho1
Summary of the method: as §1

ScSla1-D1-D2 = target: ScSla1-D1-D2
Summary of the method: as §1

ScSla1-D3 = target: ScSla1-D3
Summary of the method: as §1

SpAbp1-D1 = target: SpAbp1-D1
Summary of the method: as §1

SpBbc1 = target: SpBbc1
Summary of the method: as §1

SpBzz1-D1 = target: SpBzz1-D1
Summary of the method: as §1

SpBzz1-D2 = target: SpBzz1-D2
Summary of the method: as §1

SpCyk3 = target: SpCyk3
Summary of the method: as §1

SpHof1 = target: SpHof1
Summary of the method: as §1

SpHof1-2 = target: SpHof1-2
Summary of the method: as §1

SpHof1-3 = target: SpHof1-3
Summary of the method: as §1

SpHse1 = target: SpHse1
Summary of the method: as §1

SpLsb1 = target: SpLsb1
Summary of the method: as §1

SpLsb4 = target: SpLsb4
Summary of the method: as §1

SpMyo1 = target: SpMyo1
Summary of the method: as §1

SpNbp2 = target: SpNbp2
Summary of the method: as §1

SpPex13 = target: SpPex13
Summary of the method: as §1

SpRvs167 = target: SpRvs167
Summary of the method: as §1

SpSla1-D1-D2 = target: SpSla1-D1-D2
Summary of the method: as §1

SpSla1-D3 = target: SpSla1-D3
Summary of the method: as §1

B1: unnamed (peptide)
chain: QQEQNTPPLPPKPKS
- SPOT peptide array binding signal intensity (AgAbp1): 10.5
- SPOT peptide array binding signal intensity (AgBbc1): ≤ 0
- SPOT peptide array binding signal intensity (AgBem1-D1): ≤ 0
- SPOT peptide array binding signal intensity (AgBzz1-D1): 194
- SPOT peptide array binding signal intensity (AgBzz1-D2): 5.5
- SPOT peptide array binding signal intensity (AgCyk3): ≤ 0
- SPOT peptide array binding signal intensity (AgFus1): ≤ 0
- SPOT peptide array binding signal intensity (AgHof1): 760
- SPOT peptide array binding signal intensity (AgHse1): ≤ 0
- SPOT peptide array binding signal intensity (AgLsb1): ≤ 0
- SPOT peptide array binding signal intensity (AgLsb4): 151
- SPOT peptide array binding signal intensity (AgMyo5): ≤ 0
- SPOT peptide array binding signal intensity (AgNbp2): ≤ 0
- SPOT peptide array binding signal intensity (AgRvs167): ≤ 0
- SPOT peptide array binding signal intensity (AgSho1): 16.5
- SPOT peptide array binding signal intensity (AgSla1-D1-D2): 2
- SPOT peptide array binding signal intensity (AgSla1-D3): 3.75
- SPOT peptide array binding signal intensity (CaAbp1-D1): 53
- SPOT peptide array binding signal intensity (CaAbp1-D2): 33.5
- SPOT peptide array binding signal intensity (CaBbc1): 9
- SPOT peptide array binding signal intensity (CaBem1-D1): ≤ 0
- SPOT peptide array binding signal intensity (CaBzz1-D1): 166
- SPOT peptide array binding signal intensity (CaBzz1-D2): 34.8
- SPOT peptide array binding signal intensity (CaCyk3): ≤ 0
- SPOT peptide array binding signal intensity (CaFus1): 9
- SPOT peptide array binding signal intensity (CaHof1): 0.25
- SPOT peptide array binding signal intensity (CaHse1): 404
- SPOT peptide array binding signal intensity (CaLsb1): 0.5
- SPOT peptide array binding signal intensity (CaLsb4): 1300
- SPOT peptide array binding signal intensity (CaMyo5): ≤ 0
- SPOT peptide array binding signal intensity (CaNbp2): ≤ 0
- SPOT peptide array binding signal intensity (CaRvs167): ≤ 0
- SPOT peptide array binding signal intensity (CaRvs167-3): ≤ 0
- SPOT peptide array binding signal intensity (CaSho1): 13.5
- SPOT peptide array binding signal intensity (CaSla1-D1-D2): ≤ 0
- SPOT peptide array binding signal intensity (CaSla1-D3): ≤ 0
- SPOT peptide array binding signal intensity (ScAbp1): 5
- SPOT peptide array binding signal intensity (ScBbc1): 2.5
- SPOT peptide array binding signal intensity (ScBem1-D1): ≤ 0
- SPOT peptide array binding signal intensity (ScBzz1-D1): 7
- SPOT peptide array binding signal intensity (ScBzz1-D2): 3
- SPOT peptide array binding signal intensity (ScCyk3): 1
- SPOT peptide array binding signal intensity (ScFus1): ≤ 0
- SPOT peptide array binding signal intensity (ScHof1): 109
- SPOT peptide array binding signal intensity (ScHse1): ≤ 0
- SPOT peptide array binding signal intensity (ScLsb1): 223
- SPOT peptide array binding signal intensity (ScLsb2): ≤ 0
- SPOT peptide array binding signal intensity (ScLsb3): 3310
- SPOT peptide array binding signal intensity (ScLsb4): 67
- SPOT peptide array binding signal intensity (ScMyo3): ≤ 0
- SPOT peptide array binding signal intensity (ScMyo5): ≤ 0
- SPOT peptide array binding signal intensity (ScNbp2): ≤ 0
- SPOT peptide array binding signal intensity (ScPex13): 680
- SPOT peptide array binding signal intensity (ScRvs167): 58.3
- SPOT peptide array binding signal intensity (ScSho1): 152
- SPOT peptide array binding signal intensity (ScSla1-D1-D2): ≤ 0
- SPOT peptide array binding signal intensity (ScSla1-D3): ≤ 0
- SPOT peptide array binding signal intensity (SpAbp1-D1): 23.5
- SPOT peptide array binding signal intensity (SpBbc1): 0.5
- SPOT peptide array binding signal intensity (SpBzz1-D1): 336
- SPOT peptide array binding signal intensity (SpBzz1-D2): ≤ 0
- SPOT peptide array binding signal intensity (SpCyk3): 1.5
- SPOT peptide array binding signal intensity (SpHof1): ≤ 0
- SPOT peptide array binding signal intensity (SpHof1-2): 12.2
- SPOT peptide array binding signal intensity (SpHof1-3): 16
- SPOT peptide array binding signal intensity (SpHse1): 28.2
- SPOT peptide array binding signal intensity (SpLsb1): 585
- SPOT peptide array binding signal intensity (SpLsb4): 1340
- SPOT peptide array binding signal intensity (SpMyo1): ≤ 0
- SPOT peptide array binding signal intensity (SpNbp2): ≤ 0
- SPOT peptide array binding signal intensity (SpPex13): ≤ 0
- SPOT peptide array binding signal intensity (SpRvs167): 462
- SPOT peptide array binding signal intensity (SpSla1-D1-D2): ≤ 0
- SPOT peptide array binding signal intensity (SpSla1-D3): ≤ 0
